Bioassay records deposited in PubChem BioAssay by National Center for Advancing Translational Sciences (NCATS).
GPT2 inh = blocks human glutamate pyruvate transaminase 2; actives 0.25% (n = 100,000); AID 1671188; Recombinant GPT2, coupled pyruvate oxidase/HRP Amplex Red fluorescence; Q8TD30; Potency, µM (top dose mostly 57.7 µM), for the others: at the highest dose activity change, negative = inhibition, usual class: inhibitors; also: nearly all actives have a fitted effect of over 60% in size
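Recombinant GPT2 (10ng/uL) with 250uM a-KG and 2mM L-alanine, 30 min at room temperature, in HEPES pH 7.5 buffer. Pyruvate detected by pyruvate oxidase/HRP/Amplex Red fluorescence after 30 min in the dark; AOA (50uM) as positive control.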
3T3 cytotox = cytotoxic compounds in NIH 3T3 cells; NIH 3T3 viability, CellTiter-Glo ATP luminescence, 48-72 h; Potency, µM (doses to about 96.7 µM), without a hit: at the highest dose activity change, negative = cytotoxicity, usual class: inhibitors; actives 4.3% (n = 94,000); AID 1345082; also: nearly all actives have a fitted effect of over 55% in size
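First NIH 3T3 cells are plated at 400 cells/well; next compound is pinned in; then plates incubate 48 or 72 hr at 37 °C; finally CellTiter-Glo is added and luminescence read after 10 min.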
FLuc inh = inhibitors of firefly (Photinus pyralis) luciferase; P08659; purified P. pyralis luciferase, luminescence, biochemical; Potency, µM (titrated, usually from 115 µM), actives largely listed as inhibitors; actives 2.5% (n = 76,000); AID 1347043; also: nearly all actives have a fitted effect of over 65% in size
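Biochemical qHTS: compound (6-point titration) added to 10uM D-luciferin plus 10uM ATP in Tris acetate pH 7.5 buffer with Mg, Tween-20 and BSA, then purified enzyme at 10nM; light output imaged.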
NPR1 antag = blocks ANP-stimulated signaling of human Npr1 receptor. Potency, µM (doses to about 46.3 µM), without a hit: top-dose activity change, negative = inhibition, usual class: inhibitors. HEK293 hNpr1 GloSensor cGMP, ANP-stimulated luminescence. AID 1347048. actives 1.6% (n = 76,000). P16066; calls by dose curve; also: nearly all actives have a fitted effect of over 60% in size
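Compound pre-incubated 30 min at room temperature on GloSensor-loaded HEK293 cells stably carrying hNpr1 and the pGS-40F cGMP biosensor. Stimulation uses hNppA at 0.1 nM final; luminescence is taken at baseline and 20 min post-agonist.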
HEK293 tox = kills HEK 293 cells; HEK 293 viability, ATP luminescence (CellTiter-Glo), 48-72 h; Potency, µM (series often up to 115 µM), for inactives: at the top dose activity change, negative = cytotoxicity, usual class: inhibitors; actives 6.6% (n = 94,000); also: nearly all actives have a fitted effect of over 60% in size
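HEK 293 cells seeded at 250 cells/well were exposed to compound for 48 or 72 hr at 37 degree Celsius. Viability taken as ATP content by CellTiter-Glo luminescence.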
Numbers without * were called inactive; i = inactive; ? = inconclusive; . = no result shown; [ ] = another dose, or the depositor's remark. Most compounds without a hit are left out; they make up all but 10% or so of the library. Unless noted, calls follow the shape of the dose curve; as a rule, active = well fitted curve in the direction sought with a large enough effect; inconclusive = small, poorly fitted or top-dose-only effect, or another doubt; inactive = no such curve, though single readings can be large; an effect the other way counts as inactive or inconclusive. % is scaled to controls: 0 for no effect and ±100 for the full control effect; potency is read from the fitted curve at half-maximal effect.

SMILES	GPT2 inh	3T3 cytotox	FLuc inh	NPR1 antag	HEK293 tox
CNC(=O)c1cc(C2CC2)nc2c1c(C1CCN(C(=O)c3cccnc3)CC1)nn2C	.	-2%	.	.	i
CCN1C(=O)CCN(Cc2cccc(OC)c2OC)CC12CCOCC2	i	-9%	i	0%	i
CCC(=O)N(C1CCOCC1)C1CCN(S(=O)(=O)c2cc(C)ccc2C)CC1	i	-12%	i	-14%	?
COc1ccc(-c2cn3cc(C(=O)NCc4ccc(F)c(F)c4)nc3s2)cc1	-13%	?	.	.	13µM*
O=[S+]1([O-])NC2(CCCN(Cc3ccccc3C(F)(F)F)C2)CNc2ccccc21 (stereo not drawn)	-1%	?	i	-29%	45µM*
Cc1nc(C(=O)N2CCOc3c(O)cc(-c4cccc(Cl)c4)cc3C2)c(C)o1	-18%	?	i	?	40µM*
O=C([C@@H]1C[C@H](F)CN1C(=O)Nc1cccc(C(F)(F)F)c1)N1CCc2ccccc2C1	i	22µM*	i	0%	32µM*
CC1Oc2ccc(NC(=O)c3ccccc3Cl)cc2CN(Cc2ccc(F)cc2)C1=O (stereo not drawn)	-18%	?	i	-16%	40µM*
O=C(CCC1CCCC1)NCCC1CCN(C(=O)Nc2cc(F)ccc2F)CC1	-1%	-12%	i	5%	-18%
Cc1cc(C)c(CNC(=O)c2cc(-c3ccc(CO)cc3)cc3c2OCCN3C)c(=O)[nH]1	i	13µM*	i	0%[70.6 µM]	89µM*
O=C(O)CCn1ncc2cc(OCc3ccc(-c4cncnc4)cc3)ccc21	?	45µM*	50µM*	3%[70.6 µM]	-26%[172 µM]
CC1(COc2ccccc2)COc2ccc(C(=O)Nc3ccc4[nH]ccc4c3)cc2N1 (stereo not drawn)	3%[88.5 µM]	35µM*	?	?	45µM*
O=C(NC[C@H]1OC[C@@H](NCc2ccccc2O)[C@@H]1O)c1ccc(F)cc1	i	i	i	-2%[70.6 µM]	3%[172 µM]
Cc1ccc2c(c1)N(CC(=O)N1C[C@@H](C)[C@](O)(C3CCC3)C1)C(=O)CO2	-31%	-4%	i	3%	4%
O=C(Nc1ccnn1C1CCN(Cc2ccc(-c3ccccc3)cc2)CC1)C1CC1	2%	35µM*	i	?	?
O=C(c1ccc(Cl)cc1)N1CCC2(C1)C(=O)N(CCc1ccccc1)c1ccccc12 (stereo not drawn)	1%	?	.	.	?
O=C(c1ccccc1)N1CCC2(CC1)C(=NC1CCCCC1)NC(=O)N2c1cccnc1	0%	?	i	19%	3%
Cc1ccccc1N1Cc2c(NCCCc3ccccc3)ncnc2N(C)CC1=O	?	45µM*	i	-2%	?
Cc1ccc(-c2ccccc2C=O)c(C)c1	0%[88.5 µM]	?	.	.	-11%[287 µM]
COc1ccccc1N1CCN(C(=O)c2ccc3c(c2)C(O)CCCCCN3C)CC1 (stereo not drawn)	i	?	i	-18%	45µM*
Cc1nn(-c2ccccc2)c2c1C(C)N(C1CCN(C(=O)c3ccccc3)C1)C2=O (stereo not drawn)	.	?	.	.	45µM*
O=C(Nc1cccnc1)[C@@H]1C[C@@H](c2ccc(F)cc2)N(Cc2ccccc2)C1	-5%[88.5 µM]	79µM*	i	?	?
COc1ccccc1-c1cc(C(=O)NCc2c(C)cc(C)[nH]c2=O)c2c(c1)N(C)CCO2	-7%[88.5 µM]	?	i	-11%[70.6 µM]	89µM*
CC(C(=O)N1CC(Oc2ccc(-c3noc(-c4ccncc4)n3)cc2)C1)c1ccccc1 (stereo not drawn)	i	25µM*	.	.	?
Cc1ccccc1NC(=O)c1cnc2c(c1)N(C(=O)Cc1cn(C)c3ccccc13)CCC2	-15%[88.5 µM]	?	i	-15%[70.6 µM]	?
COc1ccc(F)cc1-c1ccc(CN2CCC(N[S+](=O)([O-])c3cccc(C(F)(F)F)c3)C2)cc1 (stereo not drawn)	.	13µM*	.	.	20µM*
